The source of these data is article PMC4336329 (PLoS ONE, 2015).

The whole screen tested about 310,000 compounds, of which about 14,000 (4.5%) showed an effect of 50% or more. The effect is printed as a negative number. What follows is part of a selection rich in strong results, with near analogues and random picks from the rest.
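Further: peak tail current of the secondary pulse compared with the same well before compound.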

Chain of human ether-à-go-go-related gene (hERG) potassium channel (Q12809 whole entry, looked up): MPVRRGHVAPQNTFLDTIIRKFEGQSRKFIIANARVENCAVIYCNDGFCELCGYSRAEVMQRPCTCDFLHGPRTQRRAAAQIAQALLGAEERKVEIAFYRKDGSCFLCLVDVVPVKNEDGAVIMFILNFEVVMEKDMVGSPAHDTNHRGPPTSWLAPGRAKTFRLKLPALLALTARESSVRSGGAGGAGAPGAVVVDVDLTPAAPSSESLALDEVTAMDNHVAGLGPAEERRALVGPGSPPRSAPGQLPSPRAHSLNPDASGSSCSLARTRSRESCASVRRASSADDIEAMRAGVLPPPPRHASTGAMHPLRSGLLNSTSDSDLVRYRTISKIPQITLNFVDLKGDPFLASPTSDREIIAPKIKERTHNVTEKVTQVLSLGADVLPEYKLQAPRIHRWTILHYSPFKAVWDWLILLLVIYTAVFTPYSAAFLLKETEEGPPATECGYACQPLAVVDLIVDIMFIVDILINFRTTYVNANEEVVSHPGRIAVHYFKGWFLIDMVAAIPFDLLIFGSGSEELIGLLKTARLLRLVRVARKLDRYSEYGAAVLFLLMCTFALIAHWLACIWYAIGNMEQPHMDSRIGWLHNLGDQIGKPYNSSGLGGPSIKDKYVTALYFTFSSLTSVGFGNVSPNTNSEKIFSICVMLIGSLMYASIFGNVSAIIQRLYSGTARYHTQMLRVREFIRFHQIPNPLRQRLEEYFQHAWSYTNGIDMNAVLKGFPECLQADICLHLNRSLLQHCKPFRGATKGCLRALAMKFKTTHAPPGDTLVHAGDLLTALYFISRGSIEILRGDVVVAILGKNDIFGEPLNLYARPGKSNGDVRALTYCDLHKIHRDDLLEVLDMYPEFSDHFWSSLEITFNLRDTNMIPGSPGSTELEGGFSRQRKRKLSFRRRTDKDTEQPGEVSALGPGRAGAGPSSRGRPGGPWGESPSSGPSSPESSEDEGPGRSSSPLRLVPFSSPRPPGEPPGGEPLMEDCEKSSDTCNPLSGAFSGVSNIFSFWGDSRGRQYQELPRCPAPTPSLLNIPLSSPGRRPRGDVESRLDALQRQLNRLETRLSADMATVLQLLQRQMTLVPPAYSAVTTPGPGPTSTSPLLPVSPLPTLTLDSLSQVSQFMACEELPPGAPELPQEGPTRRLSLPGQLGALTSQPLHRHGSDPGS

This assay has as its target human ether-à-go-go-related gene (hERG) potassium channel (human, UniProt Q12809). Description: primary screen, population patch clamp on CHO cells stably expressing hERG; higher = less effect of the substance.
For the compound `CCOc1ccc(CCN2C(=O)c3ccc(C(=O)O)cc3C2=O)cc1OCC`, the “hERG current change (%, negative = inhibition) at 10uM” value turned out to be -3.15%. `O=C(NCCCCO)c1ccc2c3c(cccc13)CC2`: the “hERG current change (%, negative = inhibition) at 10uM” value is given as 7.52%. For `O=c1oc2ccccc2c2c1ncn2C1CCCCC1` the value was -51.7%; for `CCN(CC)N=Nc1ccc(S(=O)(=O)N2CCSC2C(=O)[O-])cc1.[K+]` (stereo not shown), 28.2%; for `Cc1cc(Cl)c(OCCOCCN2CCN(C)CC2)c(Br)c1.O=C(O)C(=O)O`, -9.48%. For `O=C(Nc1cc(S(=O)(=O)N2CCOCC2)ccc1N1CCOCC1)c1cnccn1` the value was -42.7%; for `COc1cccc(-n2cnc3sc(C)c(C)c3c2=O)c1`, -12%.

On to `O=C(CNC(=O)c1cccs1)N/N=C/c1cccc(Cl)c1`, for which the “hERG current change (%, negative = inhibition) at 10uM” value is listed as -5.74%. For `CN1CCN(CCC(=O)Nc2ccccc2Cl)CC1` the value was -1.75%. The result for `CC(C)Sc1nc(N2CCOCC2)c2c(c1C#N)CC(C)(C)SC2` reads 5.69%; that for `O=C(/C=C/c1ccc2c(c1)OCO2)Nc1cccnc1`, -66.4%. The result for `Cc1cccc(-n2cc(CN3CCCN(C=O)CC3)c(-c3cccc(F)c3)n2)c1` reads -10.8%; that for `Cc1ccc(-n2ncc3c(=O)[nH]c(SCC(=O)N4CCN(c5ccccc5)CC4)nc32)cc1`, 3.28%. As for `O=C(CNC(=O)c1ccco1)OCc1ccc(C(=O)Oc2ccccc2)cc1`, the “hERG current change (%, negative = inhibition) at 10uM” value is -73.6%. The result for `CN(C)S(=O)(=O)c1ccc(NC(=O)C2CC(=O)N(Cc3ccccc3Cl)C2)cc1` (stereo not shown) reads -0.379%; that for `O=C(Cc1ccc([N+](=O)[O-])cc1)c1ccc(O)cc1O`, -40.4%. For `CC(C)[C@H](NC(=O)c1ccccc1)C(=O)OCC(=O)c1ccc2c(c1)NC(=O)CO2` the value was -26.3%; for `O=C(Nc1ccc(-c2nc3ccc(NC(=O)c4cccs4)cc3[nH]2)cc1)c1cccs1`, 18.1%; for `COCCN(C(=O)CSc1nc2ccc(Cl)cc2[nH]1)c1c(N)n(Cc2ccccc2)c(=O)[nH]c1=O`, -7.02%. For `COc1ccc(CC(=O)Nc2cc(NC(=O)Cc3ccc(OC)c(OC)c3)cc(C(=O)O)c2)cc1OC` the value was 14.3%; for `COCCCN(C(=S)Nc1cc(C)cc(C)c1)C(C)c1ccncc1` (stereo not shown), -41%; for `COc1ccc(-c2cc3ccccc3n2CC(O)CN2CCCCC2)cc1.O=C(O)C(=O)O` (stereo not shown), -79.6%. In the case of `COC(=O)c1ccccc1NC(=S)N1CCC(N2CCCCC2)CC1`, the “hERG current change (%, negative = inhibition) at 10uM” value is -12.2%.

As for `CC(=O)Oc1ccc(-c2cc3c(OC(C)=O)cc(OC(C)=O)cc3oc2=O)cc1`, the “hERG current change (%, negative = inhibition) at 10uM” value is on record as 14.1%. The result for `Cc1ccc(CN2CC(C(=O)N3CCN(S(=O)(=O)c4cccc(F)c4)CC3)CC2=O)cc1` (stereo not shown) reads -32.6%; that for `Cn1c(CCN2CCCCC2)nc2cc([N+](=O)[O-])ccc21`, -70.2%; that for `COc1ccc(S(=O)(=O)N2CCC(C(=O)NCCC(=O)NCc3ccncc3)CC2)cc1`, 11%.

On to `COc1ccccc1Nc1nc(N)nc(CN2CCC(Cc3ccccc3)CC2)n1`, for which the “hERG current change (%, negative = inhibition) at 10uM” value is recorded as -84.5%. The result for `NS(=O)(=O)c1ccc(CCNC(=O)c2cc(-c3ccco3)nc3ccccc23)cc1` reads -58.3%; that for `NC(=O)c1cc(S(=O)(=O)NCc2ccc(F)cc2)cs1`, 3.37%.

Take `Cc1ccc(NC(=O)c2cc(S(=O)(=O)N3CCOCC3)cs2)cc1`: the “hERG current change (%, negative = inhibition) at 10uM” value turned out to be -8.31%. The result for `C[C@H]1CCC(=O)N([C@H](CSc2ccc(Br)cc2)Cc2ccccc2)CC1` reads 7.31%; that for `CCOC(=O)c1c(C)[nH]c(C2=NNC(=NC3CC3)SC2)c1C`, -30.1%. The result for `COCCCNc1nnc(Cc2ccccc2)c2ccccc12` reads -31.4%. For `CCCCn1c(N)c(N(CC)C(=O)c2cccc(OCc3ccccc3)c2)c(=O)[nH]c1=O` the value was -9.67%.

As to `CN(C)Cc1nnnn1-c1cccc(-n2nnnc2CN(C)C)c1`, the “hERG current change (%, negative = inhibition) at 10uM” value is on record as 12.3%. The result for `CCCCC[C@H]1CN(Cc2ccc(OC)cc2)C(=O)[C@@H]1CC(=O)NCc1ccccc1` reads -38.6%; that for `N#Cc1ccc(CSc2nnc(-c3ccccn3)n2-c2ccccc2)cc1`, -42.1%. For `COc1ccc(C(=O)/C=C2\NCCc3cc(OC)c(OC)cc32)cc1OC` the value was 11.6%; for `Cc1nc2ccc([N+](=O)[O-])cc2c(=O)n1Cc1ccc([N+](=O)[O-])cc1`, -76.8%; for `O=C(c1ccc(CS(=O)Cc2cccc(Cl)c2)o1)N1CCN(C2CCCCC2)CC1` (stereo not shown), -16.5%. For `COc1cc(/C=N/NC(=O)NC23CC4CC(CC(C4)C2)C3)ccc1OCC(N)=O`, the “hERG current change (%, negative = inhibition) at 10uM” value was -57%. For `CCc1cccc(CC)c1C(OC(C)=O)c1cccnc1` (stereo not shown) the value was -0.238%; for `COc1nc(-c2ccccc2)ccc1-c1noc(C)n1`, -5.52%; for `CCOC(=O)C(C)Oc1cccc2c(=O)n(CC(=O)NCc3ccc(F)cc3)ccc12` (stereo not shown), -4.43%. For `CCc1ccccc1NC(=O)c1ccc(NS(C)(=O)=O)cc1` the value was -42.1%; for `FC(F)(F)c1cccc(NC(=S)N2CCN(c3cccc(C(F)(F)F)c3)CC2)c1`, 16.6%; for `CN1C2CCC1CC(OC(=O)c1cc(Cl)cc(Cl)c1)C2.Cl` (stereo not shown), -57.4%. For `O=C(Cn1cnc([N+](=O)[O-])n1)N/N=C/c1ccccc1O` the value was 14.4%. For `COc1cc(/C=C/C(=O)N2CCN(CC(O)COc3ccccc3)CC2)cc(OC)c1OC.Cl` (stereo not shown), the “hERG current change (%, negative = inhibition) at 10uM” value is reported as -8.44%. As for `CCOC(=O)c1c(NC(C)=O)sc2c(OCCN(CC)CC)c(Br)ccc12`, the “hERG current change (%, negative = inhibition) at 10uM” value is given as -54.8%. The result for `CC1(c2ccc(OC(F)F)cc2)NC(=O)N(CC(=O)Nc2ccc(OC(F)F)cc2)C1=O` (stereo not shown) reads -94.9%; that for `CCOc1ccc(N(CC)C(=O)Cc2c(C(=O)O)n(C)c3ccccc23)cc1`, 16.8%. The result for `O=C(CN1CCN(c2ccc(F)cc2)CC1)NCc1ccc(Cl)cc1` reads -62.7%; that for `c1ccc(CCn2c(SCc3ccccc3)nnc2-c2ccncc2)cc1`, -41.4%. The result for `CCN1CCN(c2nc3c(C)cccn3c(=O)c2/C=C(\C#N)S(=O)(=O)c2ccccc2)CC1` reads -15.7%; that for `CC(C)n1ncc2c(C(=O)N3CCN(Cc4ccc(Br)s4)CC3)cc(C3CC3)nc21`, -4.36%. As for `O=C(CCc1nnc2n(Cc3ccc(Cl)cc3)c(=O)c3ccccc3n12)NCCCN1CCOCC1`, the “hERG current change (%, negative = inhibition) at 10uM” value is -59.9%.
